{"source": "paper PMC11062922", "about": "(Nature Chemical Biology, 2023)", "parameters_in_all_cases": "species or system human, MV4-11 + K-562 + COLO205 + SK-N-BE2 + OVCAR-8", "key": {"MAPK8": {"tested_on": "MAPK8", "settings": "read-out: apparent Kd, n = 1"}, "PIM2": {"tested_on": "PIM2", "settings": "read-out: apparent Kd, n = 1"}, "ADCK1": {"tested_on": "ADCK1", "settings": "read-out: apparent Kd; compound concentrations:100 nM and 1000 nM (sheet 'Samples'); n = 1"}, "MTOR": {"tested_on": "MTOR", "settings": "read-out: apparent Kd, n = 1"}, "TEC": {"tested_on": "TEC", "settings": "read-out: apparent Kd; compound concentrations:100 nM and 1000 nM (sheet 'Samples'); n = 1"}, "STK3": {"tested_on": "STK3", "settings": "read-out: apparent Kd, compound concentrations: 100 nM and 1000 nM (sheet 'Samples'), n = 1"}, "PTK2B": {"tested_on": "PTK2B", "settings": "read-out: apparent Kd; compound concentrations:100 nM and 1000 nM (sheet 'Samples'); n = 1"}, "PTK2": {"tested_on": "PTK2", "settings": "read-out: apparent Kd; compound concentrations:100 nM and 1000 nM (sheet 'Samples'); n = 1"}, "LIMK2": {"tested_on": "LIMK2", "settings": "read-out: apparent Kd, n = 1"}, "CDK1": {"tested_on": "CDK1", "settings": "read-out: apparent Kd, n = 1"}, "CDK2": {"tested_on": "CDK2", "settings": "read-out: apparent Kd, compound concentrations: 100 nM and 1000 nM (sheet 'Samples'), n = 1"}, "CDK5": {"tested_on": "CDK5", "settings": "read-out: apparent Kd, n = 1"}, "TESK1": {"tested_on": "TESK1", "settings": "read-out: apparent Kd, compound concentrations: 100 nM and 1000 nM (sheet 'Samples'), n = 1"}, "PIK3CG": {"tested_on": "PIK3CG", "settings": "read-out: apparent Kd; compound concentrations: 100 nM and 1000 nM (sheet 'Samples'), CATDS: 3.2678630734210498E-2; n = 1"}, "PRKAG1": {"tested_on": "PRKAG1", "settings": "read-out: apparent Kd; compound concentrations: 100 nM and 1000 nM (sheet 'Samples'), CATDS: 2.7047929037046701E-2; n = 1"}, "[1]": {"settings": "compound concentrations:100 nM and 1000 nM (sheet 'Samples')"}}, "note": "Read-outs that look alike come from different tables or passages of the source."}
{"smiles": "Fc1ccc(-c2c(-c3ccncc3)[nH]c3nccnc23)cc1", "note": "[RO1155697-000]", "values": [{"measurement": "potency estimated from few doses", "setting": "MAPK8; [1]", "result": 1.79, "unit": "µM"}, {"measurement": "potency estimated from few doses", "setting": "PIM2; [1]", "result": 1.07, "unit": "µM"}]}
{"smiles": "Nc1nc(N)c2nc(-c3ccccc3)[nH]c2n1", "note": "[SKF-12778]", "values": [{"measurement": "potency estimated from few doses", "setting": "ADCK1", "result": 1.2, "unit": "µM"}, {"measurement": "potency estimated from few doses", "setting": "MTOR; [1]", "result": 0.4, "unit": "µM"}, {"measurement": "potency estimated from few doses", "setting": "TEC", "result": 1.16, "unit": "µM"}]}
{"smiles": "CN1CCc2ccc(Nc3nccc(-c4c(-c5cccc(NC(=O)c6c(F)cccc6F)c5)nc5ccccn45)n3)cc2C1.Cl", "note": "[GSK1010829B]", "values": [{"measurement": "potency estimated from few doses", "setting": "STK3; CATDS: 3.0039466965453999E-2", "result": 2.17, "unit": "µM"}]}
{"smiles": "Cl.Cn1c(=O)c(Cc2ccc(F)cc2F)cc2cnc(NC3CCOCC3)nc21", "note": "[RO3308757-001]", "values": [{"measurement": "potency estimated from few doses", "setting": "PTK2B", "result": 0.456, "unit": "µM"}, {"measurement": "potency estimated from few doses", "setting": "PTK2", "result": 0.474, "unit": "µM"}]}
{"smiles": "CC(C)c1nc(-c2ccc(F)c(NS(=O)(=O)c3c(F)cccc3F)c2)c(-c2ccnc(Nc3ccc(N4CCOCC4)nc3)n2)s1", "note": "[GSK1804250A]", "values": [{"measurement": "potency estimated from few doses", "setting": "LIMK2; [1]", "result": 0.478, "unit": "µM"}]}
{"smiles": "CC(C)c1nc(-c2cccc(NS(=O)(=O)c3c(F)cccc3F)c2)c(-c2ccnc(Nc3ccc(N4CCOCC4)nc3)n2)s1.Cl", "note": "[GSK1723980B]", "values": [{"measurement": "potency estimated from few doses", "setting": "CDK1; compound concentrations: 100 nM and 1000 nM (sheet 'Samples'), CATDS: 1.4820123571840101E-2", "result": 1.58, "unit": "µM"}, {"measurement": "potency estimated from few doses", "setting": "CDK2; CATDS: 1.87425082345213E-2", "result": 0.614, "unit": "µM"}, {"measurement": "potency estimated from few doses", "setting": "CDK5; compound concentrations: 100 nM and 1000 nM (sheet 'Samples'), CATDS: 2.2922403030908301E-2", "result": 0.35, "unit": "µM"}, {"measurement": "potency estimated from few doses", "setting": "LIMK2; compound concentrations: 100 nM and 1000 nM (sheet 'Samples'), CATDS: 2.58899611952562E-2", "result": 0.263, "unit": "µM"}, {"measurement": "potency estimated from few doses", "setting": "TESK1; CATDS: 3.6756821103285202E-2", "result": 0.132, "unit": "µM"}]}
{"smiles": "CC(C)c1nc(-c2cccc(NS(=O)(=O)c3c(F)cccc3F)c2F)c(-c2ccnc(Nc3ccc(N4CCOCC4)nc3)n2)s1", "note": "[GSK2008607A]", "values": [{"measurement": "potency estimated from few doses", "setting": "CDK1; compound concentrations: 100 nM and 1000 nM (sheet 'Samples'), CATDS: 1.7444638533949799E-2", "result": 2.41, "unit": "µM"}, {"measurement": "potency estimated from few doses", "setting": "CDK2; CATDS: 2.0277618916634502E-2", "result": 1.32, "unit": "µM"}, {"measurement": "potency estimated from few doses", "setting": "CDK5; compound concentrations: 100 nM and 1000 nM (sheet 'Samples'), CATDS: 2.5832908266049601E-2", "result": 0.668, "unit": "µM"}, {"measurement": "potency estimated from few doses", "setting": "LIMK2; compound concentrations: 100 nM and 1000 nM (sheet 'Samples'), CATDS: 2.06856155254838E-2", "result": 1.24, "unit": "µM"}, {"measurement": "potency estimated from few doses", "setting": "TESK1; CATDS: 2.61955130991521E-2", "result": 0.646, "unit": "µM"}]}
{"smiles": "COc1ccc(-c2nc3n(c2-c2ccncc2)CCC3)cc1.COc1ccc(-c2nc3n(c2-c2ccncc2)CCC3)cc1.O=S(=O)(O)O.O=S(=O)(O)O", "note": "[SKF-104493-B2]", "values": [{"measurement": "potency estimated from few doses", "setting": "PIM2; compound concentrations: 100 nM and 1000 nM (sheet 'Samples'), CATDS: 0.11675722362862", "result": 1.57, "unit": "µM"}]}
{"smiles": "N#Cc1cccc(Nc2nccc(-c3cnn4ncccc34)n2)c1", "note": "[GW778894X]", "values": [{"measurement": "potency estimated from few doses", "setting": "ADCK1", "result": 2.05, "unit": "µM"}, {"measurement": "potency estimated from few doses", "setting": "CDK1; [1]", "result": 1.24, "unit": "µM"}, {"measurement": "potency estimated from few doses", "setting": "CDK2; CATDS: 2.8219089282239498E-2", "result": 0.194, "unit": "µM"}, {"measurement": "potency estimated from few doses", "setting": "CDK5; [1]", "result": 0.669, "unit": "µM"}, {"measurement": "potency estimated from few doses", "setting": "MAPK8; [1]", "result": 1.33, "unit": "µM"}]}
{"smiles": "CC(=O)N1CCN(c2ccc(Nc3nccc(-c4sc(C(C)C)nc4-c4cccc(NS(=O)(=O)c5cccc(Cl)c5)c4)n3)cn2)CC1", "note": "[GSK1660437A]", "values": [{"measurement": "potency estimated from few doses", "setting": "LIMK2; compound concentrations: 100 nM and 1000 nM (sheet 'Samples'), CATDS: 4.7315516345464E-2", "result": 0.946, "unit": "µM"}]}
{"smiles": "O=S(=O)(CCOCc1ccc(-c2ccc3ncnc(Nc4ccc(OCc5cccc(F)c5)c(Cl)c4)c3c2)o1)c1ccccc1", "note": "[GW615311X]", "values": [{"measurement": "potency estimated from few doses", "setting": "MAPK8; compound concentrations: 100 nM and 1000 nM (sheet 'Samples'), CATDS: 2.6376171995156399E-2", "result": 1.54, "unit": "µM"}, {"measurement": "potency estimated from few doses", "setting": "MTOR; compound concentrations: 100 nM and 1000 nM (sheet 'Samples'), CATDS: 4.7570184263153799E-2", "result": 0.527, "unit": "µM"}, {"measurement": "potency estimated from few doses", "setting": "PIK3CG", "result": 0.992, "unit": "µM"}, {"measurement": "potency estimated from few doses", "setting": "PRKAG1", "result": 1.45, "unit": "µM"}, {"measurement": "potency estimated from few doses", "setting": "STK3; CATDS: 2.3351352966808198E-2", "result": 2.07, "unit": "µM"}]}
